# According to the supplement of paper PMC3334620:
# In all, about 33,000 sequences were measured (“E-score (-0.5 to 0.5)”: median about -0.035, highest 2% from about 0.34 on). For the sample, the highest values were picked, then their nearest neighbours and some sequences at random.
# Molecular target: T1, Mot3 (UniProt P54785)
# T1 sequence: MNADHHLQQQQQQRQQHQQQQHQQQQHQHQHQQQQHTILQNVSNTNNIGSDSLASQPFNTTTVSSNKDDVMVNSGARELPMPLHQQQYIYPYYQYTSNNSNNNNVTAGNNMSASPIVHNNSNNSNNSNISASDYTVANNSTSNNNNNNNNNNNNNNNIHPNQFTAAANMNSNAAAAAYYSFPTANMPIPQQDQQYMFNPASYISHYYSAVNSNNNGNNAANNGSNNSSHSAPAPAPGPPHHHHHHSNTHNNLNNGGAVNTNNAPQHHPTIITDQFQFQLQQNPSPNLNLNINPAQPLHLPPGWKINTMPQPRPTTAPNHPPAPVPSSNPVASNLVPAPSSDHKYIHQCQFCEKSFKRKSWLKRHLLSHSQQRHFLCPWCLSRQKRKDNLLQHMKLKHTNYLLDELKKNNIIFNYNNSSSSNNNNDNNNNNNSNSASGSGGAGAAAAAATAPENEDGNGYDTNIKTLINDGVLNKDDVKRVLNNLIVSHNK
# Assay: PBM E-score (8-mer binding enrichment) (E-score (-0.5 to 0.5)); higher = stronger / more preferred TF binding
# Details: protein concentration: 200 nM; construct: GST-full length
# Method in brief: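 GST-tagged yeast TFs (full-length or DNA-binding domain) were made by PURExpress in vitro transcription/translation and applied at about 100-200 nM to universal all-10-mer Agilent arrays. The arrays were made double-stranded by primer extension, on fresh or once-stripped slides. Bound protein was detected with fluorescent anti-GST, and scans were normalised with masliner. Each ungapped eight-base word, pooled with its reverse complement, received an E-score (modified Wilcoxon-Mann-Whitney statistic) from the Universal PBM Analysis Suite.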
row,Sequence,PBM E-score
1,CACGCTGG,-0.0203
2,ACTTGCCT,0.479
3,AGTTTACA,0.363
4,AAAGCACC,-0.0982
5,CGACAGGA,0.0979
6,AATGTGTA,0.289
7,ACGCACCT,0.129
8,GTAATTAC,0.378
9,GTTACACA,0.357
10,ATTACAGA,0.24
11,TACTGAAA,0.037
12,GTACCTAA,0.374
13,CAATTACG,0.26
14,CAGACATG,0.106
15,GGTAGGCA,0.473
16,CTACTGGC,-0.182
17,TACATGGA,0.346
18,ATATGTAC,0.274
19,AGTTTACG,0.188
20,CGCGGAAG,-0.172
21,ATTACAAG,0.388
22,GGTTCCAA,-0.208
23,CTGGCCCC,-0.215
24,TCAAGACA,-0.0248
25,CGTTATAA,0.15

row,Sequence,PBM E-score
1,CCACGGTA,-0.191
2,GACTAAAC,0.0174
3,CGCTCTTC,-0.174
4,AGTAGAAG,0.0882
5,GTCCTCCA,-0.175
6,CCACGGTC,-0.385
7,TTAAGGAA,0.398
8,TGGCCACA,-0.096
9,CTGCTGCA,-0.0263
10,TAGAGGCA,0.389
11,AGGAACAA,0.401
12,AACACGAG,0.288
13,GCATTAGA,-0.0607
14,CTGTAAAG,0.24
15,ATTCTGTC,-0.0735
16,AATCTACA,0.349
17,ATCAGATC,-0.196
18,GTTAGGGA,-0.113
19,TTAGGAAA,0.351
20,AAGGCATT,0.362
21,AATTACCA,0.174
22,CCAGGCGC,-0.00734
23,TAAGGCGA,-0.0665
24,ACAACATG,0.359
25,CGGCACCG,-0.0283

row,Sequence,PBM E-score
1,ACAGGTTA,0.155
2,ATAATTAC,0.258
3,ATGCCCAA,-0.0977
4,ACCCGCAA,-0.0644
5,CAGGCAGA,0.0294
6,ATCCTGAA,0.0408
7,CAAGGAAC,0.43
8,CGCGAGAC,-0.11
9,GTAAGGCA,0.464
10,ACCGGCCG,-0.21
11,CAGTTCCC,-0.174
12,GCGTAACA,0.196
13,ATCTGAAC,-0.219
14,ACTTGTAT,0.173
15,ACATGATA,0.35
16,GCCAAAGA,-0.0826
17,ATTGTAAA,0.3
18,GTGTTTTA,0.219
19,AAGACCGC,-0.139
20,ACAGGCGG,-0.015
21,ATGCGTAA,0.32
22,AACGTGTC,0.273
23,ATCCACCC,-0.246
24,TCAAGGGA,-0.213
25,CGCGTGCC,0.433

row,Sequence,PBM E-score
1,AATTGCCC,0.0147
2,GAAGGCCA,-0.0342
3,GGTAGGAC,-0.172
4,CACAGGGG,0.118
5,ATGTTAAT,0.338
6,AGAGGCAT,-0.0714
7,ACGCAAGG,0.153
8,CACAGGTC,-0.272
9,GTGAGCCA,-0.12
10,AGGAACCC,0.444
11,CTCTGTGC,0.00777
12,GATGTAAA,0.35
13,AGGAAAGG,0.371
14,AGCGACTC,-0.134
15,CCCCTACA,0.0392
16,CACATGAA,0.185
17,ACCGGTTC,-0.148
18,TGCAGTAA,0.0245
19,CGCCTACA,0.224
20,AAGGTACA,0.394
21,AGCTATAA,-0.0249
22,GTATCGTA,0.197
23,AAAACTCA,0.0802
24,AGGGATCC,-0.223
25,GACAACAC,0.261

row,Sequence,PBM E-score
1,GCTTATCC,-0.179
2,CGTGTTAC,0.308
3,ATGTGTAA,0.352
4,CTATTACC,0.142
5,TGCAGACA,0.0246
6,CGTACCAC,-0.0328
7,AGTACATG,0.289
8,AAGCCCAT,-0.253
9,AAAGGTAT,0.102
10,ATGACACA,0.313
11,ACTAGGGG,-0.223
12,CAGTTAAA,0.0473
13,GCTACTCA,-0.175
14,CTGCCTGA,0.223
15,AGTGTAAT,0.308
16,ATTACGTC,0.269
17,ATCATCTG,-0.0881
18,GTTGTAAA,0.31
19,AGGCGAAC,-0.0626
20,AAGCAATG,-0.0928
21,CACACGAA,0.165
22,TACATAGA,0.357
23,AGCAGGCG,0.148
24,CCAACTCC,-0.135
25,CGTGCCGC,-0.111

row,Sequence,PBM E-score
1,CAAGTCGA,-0.156
2,GTAAGGAC,-0.194
3,GCATTTGA,0.0576
4,CCCGCTTC,-0.191
5,AGGAAAAC,0.416
6,ATAAAGCA,-0.12
7,GGCACGCA,0.348
8,CATAGCGC,0.0893
9,TTAGGGAA,0.0178
10,GTCATGGA,-0.179
11,TACTTTGA,0.0853
12,ACACGATC,0.347
13,ATTGCCTG,0.482
14,CATCAACG,0.00915
15,ACTACATC,0.173
16,ATCGGACA,-0.0499
17,ACAGGCTC,0.404
18,GTCCTAAA,0.125
19,CTAGGATC,-0.0652
20,CAAAGGCC,-0.151
21,GATTTACA,0.332
22,AACAGGAA,0.416
23,ATGGGGAG,-0.135
24,TAACATAA,0.341
25,CTGCTGAC,0.0167

row,Sequence,PBM E-score
1,TAGGCAAA,0.48
2,AGTGTAAA,0.28
3,GAAGGCAA,0.489
4,AGAGCTAT,0.00577
5,ATCGGGGA,0.0758
6,AATAAGGA,0.0872
7,GGGTACAA,-0.012
8,TAGAGGAA,-0.0809
9,ACCACGGC,-0.108
10,CTAGGAGC,-0.225
11,AAAGCGTG,0.0569
12,GTTAGCCA,-0.136
13,AGTTGGAC,0.0582
14,AATAGGTG,0.0976
15,ACGCGGAG,0.105
16,GGAGGAAA,0.0847
17,CACAACAG,0.181
18,AGTTCCGA,-0.142
19,GAGCCTGC,0.389
20,ACACGCGA,0.292
21,AAGGTTAC,0.0496
22,GAACTCGC,-0.0603
23,GATGCCAA,-0.148
24,ATACCCGG,0.0542
25,AAAGTGTC,0.0356

row,Sequence,PBM E-score
1,GGTGACAA,-0.12
2,ATGTATAA,0.256
3,CTGTAATC,0.111
4,TTACATAA,0.408
5,ATGCTATG,0.19
6,CCCATCTC,-0.269
7,ACATGTAC,0.333
8,ACTGTGTA,0.349
9,ATGTTAAA,0.392
10,GAGCCCAA,-0.136
11,AACGGCGG,-0.117
12,TGGCACAA,-0.0932
13,CTAGGCAA,0.474
14,ACGGTGCG,0.0148
15,AGAGTTTC,-0.198
16,AGTGATAG,0.0766
17,GCCTCGCC,-0.17
18,GAGCGCTC,-0.331
19,ACATGATG,0.241
20,AGAGAATC,-0.0691
21,GTGAAAAA,0.155
22,GCTGCAAC,-0.242
23,GACGCCCA,-0.158
24,GGGAGGAA,-0.11
25,CCCAGGCA,0.461

row,Sequence,PBM E-score
1,AAGCGCAG,-0.124
2,TAAACCTA,-0.01
3,CCGGTACG,-0.199
4,CAACATGA,0.352
5,CGACTCAG,-0.219
6,AAAGGCCT,-0.0542
7,AGAAAAGC,-0.171
8,CCCGTGTC,0.082
9,AAGAACTG,-0.196
10,ACTACACT,0.181
11,CGCAGGAC,-0.0456
12,CGTGTATC,0.262
13,GGCGCATA,-0.113
14,AATTTACC,0.153
15,GTACATGA,0.328
16,CCAGTATA,-0.178
17,CTTCTAAC,-0.0665
18,GGAAGGCA,0.482
19,AAGGTAAT,0.34
20,GGGCAAAA,0.0722
21,TCTAGGAA,0.315
22,AGGTCTTC,-0.0921
23,CAGTGGCG,-0.266
24,ACTTTCCC,0.0581
25,CTCACACA,-0.0904

row,Sequence,PBM E-score
1,CAAACGCC,-0.143
2,AGAGCACC,-0.233
3,GCGACGAA,-0.154
4,GTGTAAAC,0.387
5,CAACAGGA,0.172
6,GTAGGTAA,0.346
7,ACAGGATG,0.00887
8,AGTGTCTA,0.0204
9,ACCCGTGC,-0.0819
10,CTATGTAC,0.378
11,AATAGGAT,-0.00596
12,ACTATCCA,-0.204
13,CCATGTCG,0.247
14,CTAGGCGC,0.041
15,AAGGCAGT,-0.0323
16,GGTGTTTA,0.0636
17,AATAGGTA,0.38
18,ATTTAACG,0.247
19,GAGGCAGC,-0.0844
20,GACAGGCA,0.483
21,AAGTGTAT,0.117
